From article PMC7862700, “An all-to-all approach to the identification of sequence-specific readers for epigenetic DNA modifications on cytosine”

Experiments:
Assay in all cases: DAPPL (digital affinity profiling via proximity ligation, sequencing); 10 mM Tris-HCl pH 7.5, 50 mM NaCl, 1 mM DTT, 4% glycerol, room temperature, 30 min; GST-TFs on glutathione beads, 16-mer random dsDNA library, 0.1% formaldehyde crosslink after washing; high values mean tight binding
Settings in all cases: protein: recombinant; tags: N-terminal GST; dsDNA, one strand shown
FLI1 = target: T1, FLI1 (Homo sapiens, UniProt Q01543 1-452)
T1 sequence: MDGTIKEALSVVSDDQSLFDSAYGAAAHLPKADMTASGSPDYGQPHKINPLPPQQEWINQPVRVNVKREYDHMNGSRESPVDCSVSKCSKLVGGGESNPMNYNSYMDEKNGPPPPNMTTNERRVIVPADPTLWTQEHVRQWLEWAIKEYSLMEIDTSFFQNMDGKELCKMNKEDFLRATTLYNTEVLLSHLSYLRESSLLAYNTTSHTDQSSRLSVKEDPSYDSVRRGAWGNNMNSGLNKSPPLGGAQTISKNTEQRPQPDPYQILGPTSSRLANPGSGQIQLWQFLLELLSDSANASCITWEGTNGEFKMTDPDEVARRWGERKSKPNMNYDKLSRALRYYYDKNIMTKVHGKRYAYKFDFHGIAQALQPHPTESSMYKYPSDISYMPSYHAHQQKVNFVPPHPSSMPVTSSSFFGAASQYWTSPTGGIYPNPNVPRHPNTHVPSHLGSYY
Summary of the method: (§1)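 Human transcription factors fused to GST were expressed in yeast, captured on glutathione beads, given DNA barcodes and pooled with a GST-only negative control. Pools were incubated with 200 nmole of a 16-mer random double-stranded DNA library in Tris/NaCl/DTT/glycerol buffer at room temperature for 30 min. They were then washed, crosslinked with 0.1% formaldehyde, proximity-ligated (BsaI/T4 ligase, 1 h, 37 °C), PCR-amplified and sequenced on an Illumina NextSeq500. Binding signal is each 6-mer's read frequency for a factor divided by its frequency for the GST control.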

ELK1 = target: T2, ELK1 (Homo sapiens, UniProt P19419 1-428)
T2 sequence: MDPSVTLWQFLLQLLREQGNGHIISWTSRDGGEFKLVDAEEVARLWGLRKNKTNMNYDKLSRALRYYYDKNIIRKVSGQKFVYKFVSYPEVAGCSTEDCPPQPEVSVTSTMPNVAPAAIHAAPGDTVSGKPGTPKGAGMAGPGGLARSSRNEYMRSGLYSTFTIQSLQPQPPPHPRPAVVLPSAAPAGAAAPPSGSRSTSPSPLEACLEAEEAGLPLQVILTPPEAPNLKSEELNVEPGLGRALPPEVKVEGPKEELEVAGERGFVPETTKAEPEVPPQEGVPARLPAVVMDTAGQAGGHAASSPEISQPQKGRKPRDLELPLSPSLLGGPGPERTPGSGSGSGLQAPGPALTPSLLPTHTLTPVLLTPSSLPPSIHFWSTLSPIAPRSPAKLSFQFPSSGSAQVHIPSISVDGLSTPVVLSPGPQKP
Summary of the method: as §1

GABPA = target: T3, GABPA (Homo sapiens, UniProt Q06546 1-454)
T3 sequence: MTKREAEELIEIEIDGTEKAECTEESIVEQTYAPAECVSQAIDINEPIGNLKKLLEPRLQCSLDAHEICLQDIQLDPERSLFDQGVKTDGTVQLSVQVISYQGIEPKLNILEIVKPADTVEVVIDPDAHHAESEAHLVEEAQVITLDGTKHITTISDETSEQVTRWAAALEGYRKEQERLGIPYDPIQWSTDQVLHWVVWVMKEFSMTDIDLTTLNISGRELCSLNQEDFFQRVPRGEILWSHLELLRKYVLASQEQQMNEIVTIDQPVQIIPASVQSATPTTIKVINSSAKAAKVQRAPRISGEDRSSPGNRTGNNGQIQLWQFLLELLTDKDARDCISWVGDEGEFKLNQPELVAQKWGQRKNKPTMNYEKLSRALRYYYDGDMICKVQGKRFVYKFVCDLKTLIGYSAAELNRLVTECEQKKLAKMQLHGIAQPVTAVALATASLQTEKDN
Summary of the method: as §1

ERG = target: T4, ERG (Homo sapiens, UniProt P11308 1-479)
T4 sequence: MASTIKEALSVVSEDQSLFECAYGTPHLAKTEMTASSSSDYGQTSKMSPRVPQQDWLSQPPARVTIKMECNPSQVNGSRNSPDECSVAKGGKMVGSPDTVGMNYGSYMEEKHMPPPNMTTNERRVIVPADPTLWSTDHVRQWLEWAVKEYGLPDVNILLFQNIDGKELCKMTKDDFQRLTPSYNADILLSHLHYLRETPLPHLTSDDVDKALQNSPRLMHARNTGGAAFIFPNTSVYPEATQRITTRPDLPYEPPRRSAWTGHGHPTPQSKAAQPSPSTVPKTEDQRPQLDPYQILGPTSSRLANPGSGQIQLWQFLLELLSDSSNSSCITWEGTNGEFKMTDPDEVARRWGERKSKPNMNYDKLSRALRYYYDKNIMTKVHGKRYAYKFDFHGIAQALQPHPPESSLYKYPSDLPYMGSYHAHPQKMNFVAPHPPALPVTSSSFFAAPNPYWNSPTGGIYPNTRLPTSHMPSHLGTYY
Summary of the method: as §1

ELF1 = ELF1 (Homo sapiens, UniProt P32519 1-619)
Sequence of ELF1 (P32519 whole entry): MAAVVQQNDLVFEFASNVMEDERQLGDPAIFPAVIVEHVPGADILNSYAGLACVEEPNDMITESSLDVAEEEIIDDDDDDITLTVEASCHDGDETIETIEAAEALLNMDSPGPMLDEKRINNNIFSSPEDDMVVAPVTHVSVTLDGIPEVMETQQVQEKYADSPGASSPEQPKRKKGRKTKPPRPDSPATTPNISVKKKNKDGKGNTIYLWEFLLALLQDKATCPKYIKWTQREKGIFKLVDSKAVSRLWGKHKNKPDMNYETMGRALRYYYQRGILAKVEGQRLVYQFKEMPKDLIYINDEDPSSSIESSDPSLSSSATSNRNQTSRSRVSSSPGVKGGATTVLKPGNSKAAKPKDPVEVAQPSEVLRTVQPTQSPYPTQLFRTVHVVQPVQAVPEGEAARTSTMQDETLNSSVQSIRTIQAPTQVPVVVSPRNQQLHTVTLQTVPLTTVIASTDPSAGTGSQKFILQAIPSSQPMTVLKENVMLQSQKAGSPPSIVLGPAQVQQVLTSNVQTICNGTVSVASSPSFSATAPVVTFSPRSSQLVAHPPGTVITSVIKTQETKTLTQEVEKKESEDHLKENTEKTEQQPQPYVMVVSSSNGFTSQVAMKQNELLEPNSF
Summary of the method: as §1

EHF = target: T5, EHF (Homo sapiens, UniProt Q9NZC4 1-300)
T5 sequence: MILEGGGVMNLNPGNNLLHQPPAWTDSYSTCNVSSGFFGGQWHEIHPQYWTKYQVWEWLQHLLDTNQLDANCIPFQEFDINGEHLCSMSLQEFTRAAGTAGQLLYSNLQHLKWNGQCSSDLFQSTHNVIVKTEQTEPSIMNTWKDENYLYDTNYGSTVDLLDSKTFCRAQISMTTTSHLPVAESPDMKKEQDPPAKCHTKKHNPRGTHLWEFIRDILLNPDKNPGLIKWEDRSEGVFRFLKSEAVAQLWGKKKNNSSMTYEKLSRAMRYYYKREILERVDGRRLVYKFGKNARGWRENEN
Summary of the method: as §1

SPI1 [1] = target: SPI1 (Homo sapiens, UniProt P17947 1-270)
Summary of the method: as §1

SPIB = SPIB (Homo sapiens, UniProt Q01892 1-262)
Sequence of SPIB (Q01892 whole entry): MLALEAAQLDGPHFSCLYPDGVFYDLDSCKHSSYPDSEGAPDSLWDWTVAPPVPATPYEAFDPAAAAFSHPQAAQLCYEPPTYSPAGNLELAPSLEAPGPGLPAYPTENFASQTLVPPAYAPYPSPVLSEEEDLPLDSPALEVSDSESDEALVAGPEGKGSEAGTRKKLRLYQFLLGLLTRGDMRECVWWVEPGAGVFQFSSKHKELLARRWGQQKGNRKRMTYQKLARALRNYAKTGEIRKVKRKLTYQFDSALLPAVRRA
Summary of the method: as §1

SPI1 [2] = target: SPI1 (Homo sapiens, UniProt P17947 1-270); remark: listed apart in the source
Summary of the method: as §1

ELK3 = target: T6, ELK3 (Homo sapiens, UniProt P41970 1-407)
T6 sequence: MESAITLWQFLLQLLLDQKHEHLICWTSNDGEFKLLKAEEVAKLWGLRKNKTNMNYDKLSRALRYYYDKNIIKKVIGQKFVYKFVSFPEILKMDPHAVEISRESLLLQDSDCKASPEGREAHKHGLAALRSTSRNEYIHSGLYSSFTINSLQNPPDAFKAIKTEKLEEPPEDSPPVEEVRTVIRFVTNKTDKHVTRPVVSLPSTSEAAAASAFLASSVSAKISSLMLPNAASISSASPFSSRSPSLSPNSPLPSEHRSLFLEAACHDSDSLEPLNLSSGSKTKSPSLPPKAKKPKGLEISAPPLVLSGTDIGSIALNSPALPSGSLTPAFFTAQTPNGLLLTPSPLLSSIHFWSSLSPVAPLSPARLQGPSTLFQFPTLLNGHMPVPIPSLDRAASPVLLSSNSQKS
Summary of the method: as §1

Sequence | binding signal (FLI1) | binding signal (ELK1) | binding signal (GABPA) | binding signal (ERG) | binding signal (ELF1) | binding signal (EHF) | binding signal (SPI1 [1]) | binding signal (SPIB) | binding signal (SPI1 [2]) | binding signal (ELK3)
ACGGCC | 1.1 fold enrichment (6-mer frequency, TF over GST control) | 1.13 fold enrichment (6-mer frequency, TF over GST control) | 1.12 fold enrichment (6-mer frequency, TF over GST control) | 1.09 fold enrichment (6-mer frequency, TF over GST control) | 1.09 fold enrichment (6-mer frequency, TF over GST control) | 1.09 fold enrichment (6-mer frequency, TF over GST control) | 1.09 fold enrichment (6-mer frequency, TF over GST control) | 1.26 fold enrichment (6-mer frequency, TF over GST control) |  | 
TATTCG | 1.11 fold enrichment (6-mer frequency, TF over GST control) | 1.11 fold enrichment (6-mer frequency, TF over GST control) | 1.2 fold enrichment (6-mer frequency, TF over GST control) | 1.14 fold enrichment (6-mer frequency, TF over GST control) | 1.14 fold enrichment (6-mer frequency, TF over GST control) | 1.11 fold enrichment (6-mer frequency, TF over GST control) | 1.18 fold enrichment (6-mer frequency, TF over GST control) | 1.16 fold enrichment (6-mer frequency, TF over GST control) |  | 
ACCTCG | 1 fold enrichment (6-mer frequency, TF over GST control) | 1.18 fold enrichment (6-mer frequency, TF over GST control) | 1.24 fold enrichment (6-mer frequency, TF over GST control) | 1.15 fold enrichment (6-mer frequency, TF over GST control) | 1.11 fold enrichment (6-mer frequency, TF over GST control) | 1.16 fold enrichment (6-mer frequency, TF over GST control) | 1.14 fold enrichment (6-mer frequency, TF over GST control) | 1.19 fold enrichment (6-mer frequency, TF over GST control) |  | 
AATCAT | 1.13 fold enrichment (6-mer frequency, TF over GST control) | 1.12 fold enrichment (6-mer frequency, TF over GST control) | 1.19 fold enrichment (6-mer frequency, TF over GST control) | 1.12 fold enrichment (6-mer frequency, TF over GST control) | 1.16 fold enrichment (6-mer frequency, TF over GST control) | 1.17 fold enrichment (6-mer frequency, TF over GST control) | 1.07 fold enrichment (6-mer frequency, TF over GST control) | 1.21 fold enrichment (6-mer frequency, TF over GST control) |  | 
AGACTT | 1.09 fold enrichment (6-mer frequency, TF over GST control) | 1.04 fold enrichment (6-mer frequency, TF over GST control) | 1.03 fold enrichment (6-mer frequency, TF over GST control) | 1.09 fold enrichment (6-mer frequency, TF over GST control) | 1.01 fold enrichment (6-mer frequency, TF over GST control) | 1.08 fold enrichment (6-mer frequency, TF over GST control) | 1.09 fold enrichment (6-mer frequency, TF over GST control) | 1.04 fold enrichment (6-mer frequency, TF over GST control) |  | 
GGAAGT | 2.88 fold enrichment (6-mer frequency, TF over GST control) | 3.29 fold enrichment (6-mer frequency, TF over GST control) | 2.57 fold enrichment (6-mer frequency, TF over GST control) | 3.6 fold enrichment (6-mer frequency, TF over GST control) | 2.87 fold enrichment (6-mer frequency, TF over GST control) | 3.23 fold enrichment (6-mer frequency, TF over GST control) |  | 3.19 fold enrichment (6-mer frequency, TF over GST control) | 4.86 fold enrichment (6-mer frequency, TF over GST control) | 3.36 fold enrichment (6-mer frequency, TF over GST control)
ATCGTC | 1.11 fold enrichment (6-mer frequency, TF over GST control) | 1.17 fold enrichment (6-mer frequency, TF over GST control) | 1.06 fold enrichment (6-mer frequency, TF over GST control) | 1.03 fold enrichment (6-mer frequency, TF over GST control) | 1.05 fold enrichment (6-mer frequency, TF over GST control) | 1.1 fold enrichment (6-mer frequency, TF over GST control) | 1.04 fold enrichment (6-mer frequency, TF over GST control) | 1.15 fold enrichment (6-mer frequency, TF over GST control) |  | 
CCAAAT | 1.02 fold enrichment (6-mer frequency, TF over GST control) | 1.1 fold enrichment (6-mer frequency, TF over GST control) | 1.01 fold enrichment (6-mer frequency, TF over GST control) | 1.1 fold enrichment (6-mer frequency, TF over GST control) | 1.16 fold enrichment (6-mer frequency, TF over GST control) | 1.05 fold enrichment (6-mer frequency, TF over GST control) | 1.09 fold enrichment (6-mer frequency, TF over GST control) | 1.04 fold enrichment (6-mer frequency, TF over GST control) |  | 
